Laboratory results taken from PubChem BioAssay (NCATS).
Inconclusive results are not listed. Calls of active or inactive are those of the source. Unless noted, calls follow the shape of the dose curve; as a rule, active = well fitted curve in the direction sought with a large enough effect; inconclusive = small, poorly fitted or top-dose-only effect, or another doubt; inactive = no such curve, though single readings can be large; an effect the other way counts as inactive or inconclusive.

Legend:
[1] = target: DNA repair nuclease/redox regulator APEX1 (Homo sapiens) (UniProt P27695); assay: qHTS Validation Assay for Inhibitors of the Human Apurinic/apyrimidinic Endonuclease 1 (APE1) (AID 1705;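 also: TAMRA fluorescence gain over two minutes as APE1 cuts a quenched THF abasic duplex; % is scaled to controls: 0 for no effect and ±100 for the full control effect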)
Chain of DNA repair nuclease/redox regulator APEX1 (Homo sapiens) (P27695 whole entry, looked up): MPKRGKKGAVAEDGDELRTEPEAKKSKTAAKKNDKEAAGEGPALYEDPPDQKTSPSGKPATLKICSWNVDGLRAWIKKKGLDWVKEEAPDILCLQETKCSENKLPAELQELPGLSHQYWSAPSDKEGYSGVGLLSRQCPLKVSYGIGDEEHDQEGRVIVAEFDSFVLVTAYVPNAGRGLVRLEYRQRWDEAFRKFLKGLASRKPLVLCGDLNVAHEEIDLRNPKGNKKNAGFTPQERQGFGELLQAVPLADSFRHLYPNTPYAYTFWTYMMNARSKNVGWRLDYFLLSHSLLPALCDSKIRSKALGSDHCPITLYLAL
Method in brief: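 qHTS, 1536-well. APE1 + cpd 15 min RT → 50 nM TAMRA/BHQ-2 THF-abasic dsDNA substrate → kinetic fluorescence, 3 reads/60 s; delta(read3−read1) = reaction progress. No-enzyme buffer = negative control.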

[2] = target: Endonuclease 4 (Escherichia coli (strain K12)) (UniProt P0A6C1); assay: Counterscreen for APE1 Inhibitors: qHTS Validation Assay for Inhibitors of Endonuclease IV (AID 1708); also: potency is read from the fitted curve at half-maximal effect; as to activity change, negative = inhibition: % is scaled to controls: 0 for no effect and ±100 for the full control effect
Method in brief: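 Concentration-response counterscreen run identically to the APE1 assay: 15 min room-temperature preincubation of 2 nM enzyme with compound, reaction started with 50 nM quenched abasic DNA, progress taken from kinetic fluorescence.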

[3] = qHTS for differential inhibitors of proliferation of Plasmodium falciparum line GB4 (AID 1816); details: Potency: Plasmodium falciparum GB4 proliferation inhibition;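 also: parasite growth measured after 72 h incubation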; also: potency is read from the fitted curve at half-maximal effect;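 as to activity change, negative = inhibition: 0% = vehicle DMSO and -100% = reference inhibitor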
[4] = qHTS for differential inhibitors of proliferation of Plasmodium falciparum line 3D7 (AID 1876); also: potency is read from the fitted curve at half-maximal effect
[5] = qHTS for differential inhibitors of proliferation of Plasmodium falciparum line D10 (AID 1877);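 also: parasites grown with compound for 72 h before DNA staining; plate controls were vehicle wells for no effect and reference inhibitor wells for full effect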
[6] = qHTS for differential inhibitors of proliferation of Plasmodium falciparum line W2 (AID 1883); details: Potency: Plasmodium falciparum W2 proliferation inhibition;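 also: parasites grown with compound for 72 h before lysis and staining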; also: potency is read from the fitted curve at half-maximal effect;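 as to activity change, negative = inhibition: 0% = vehicle wells and -100% = control inhibitor wells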
[7] = qHTS for differential inhibitors of proliferation of Plasmodium falciparum line HB3 (AID 1886); details: Potency: Plasmodium falciparum HB3 proliferation inhibition;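 also: parasites grown with compound for 72 h before SYBR Green readout; plate controls were vehicle for no effect and reference inhibitor for full effect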
[8] = target: ATP-dependent DNA helicase Q1 (Homo sapiens) (UniProt P46063); assay: qHTS Validation Assay for Inhibitors of RecQ-Like Dna Helicase 1 (RECQ1) (AID 2353);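 also: plate controls were DMSO vehicle for no effect and enzyme-free control for full effect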
Chain of ATP-dependent DNA helicase Q1 (Homo sapiens) (P46063 whole entry, looked up): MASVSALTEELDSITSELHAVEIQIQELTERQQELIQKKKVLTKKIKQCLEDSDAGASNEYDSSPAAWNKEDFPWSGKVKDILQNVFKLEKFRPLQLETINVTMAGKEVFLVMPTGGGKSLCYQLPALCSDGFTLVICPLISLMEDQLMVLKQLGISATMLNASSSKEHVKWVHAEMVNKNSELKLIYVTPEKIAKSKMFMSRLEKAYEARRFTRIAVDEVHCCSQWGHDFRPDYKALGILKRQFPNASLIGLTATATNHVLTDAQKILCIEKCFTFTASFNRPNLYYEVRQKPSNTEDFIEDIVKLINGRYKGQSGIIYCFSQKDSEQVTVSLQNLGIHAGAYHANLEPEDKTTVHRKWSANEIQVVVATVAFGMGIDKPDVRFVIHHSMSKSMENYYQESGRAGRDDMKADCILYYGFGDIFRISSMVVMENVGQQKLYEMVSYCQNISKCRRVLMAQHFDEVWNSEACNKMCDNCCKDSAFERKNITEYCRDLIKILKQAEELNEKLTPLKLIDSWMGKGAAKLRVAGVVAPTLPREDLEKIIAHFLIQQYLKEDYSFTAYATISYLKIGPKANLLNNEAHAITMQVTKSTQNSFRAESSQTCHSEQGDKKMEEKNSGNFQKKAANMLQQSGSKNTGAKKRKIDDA
Method in brief: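 50 nM RECQ1T1 preincubated 15 min with compound in Tris pH 8.0 buffer with MgCl2, DTT, Tween-20 and 2.5 ug/ml poly(dI-dC); started with 200 nM TAMRA/BHQ-2 forked duplex and 2 mM ATP. Unwinding read as fluorescence (525/598 nm), two reads 2 h apart.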

[9] = target: RecQ-like DNA helicase BLM (Homo sapiens) (UniProt P54132); assay: qHTS Validation Assay for Inhibitors of Bloom's syndrome helicase (BLM) (AID 2364);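 also: plate controls were DMSO vehicle for no effect and enzyme-free control for full effect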
Method in brief: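 BLM 50 nM in 25 mM Tris-HCl pH 8.0, 5 mM NaCl, 2 mM MgCl2, 1 mM DTT, 0.01% Tween-20, 2.5 ug/ml poly(dI-dC); 15 min cpd preinc, RT. Start: 200 nM forked DNA + 2 mM ATP (final). TAMRA read, 2 reads 2 h apart.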

[10] = Validation screen for inhibitors of Lassa infection (AID 463096; calls by dose curve; also: % is scaled to controls: 0 for no effect and ±100 for the full control effect)
[11] = Validation screen for small molecules that induce DNA re-replication in MCF 10A normal breast cells (AID 463097); also: 0% is about no effect; nearly all actives have a fitted effect of over 60% in size
Method in brief: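 Image-based qHTS: normal breast cells are incubated with compound for 48 hr, stained with Hoechst, and scanned for total nuclear fluorescence. Compounds raising the fraction of nuclei with elevated DNA content count as re-replication inducers.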

[12] = Quantitative high throughput screen for delayed death inhibitors of the malarial parasite plastid, 96 hour incubation (AID 488745); also: % is scaled to controls: 0 for no effect and ±100 for the full control effect; nearly all actives have a fitted effect of over 70% in size
Method in brief: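 Luciferase-expressing P. falciparum in erythrocytes (2% hematocrit, 0.1% parasitemia) incubated with compound for 96 h at 37 C, 5% CO2, in RPMI 1640 with 0.5% Albumax. Growth inhibition read as decreased luminescence.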

[13] = target: M-phase phosphoprotein 8 (Homo sapiens) (UniProt Q99549); assay: qHTS Validation Assay for Inhibitors for MPP8 Chromodomain Interactions with Methylated Histone Tails (AID 488949); also: nearly all actives have a fitted effect of over 55% in size; also: potency is read from the fitted curve at half-maximal effect;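 as to activity change, negative = inhibition: 50 nM MPP8 with 50 nM peptide preformed then compounds added for 30 min; AlphaScreen signal from MPP8 chromodomain bound to biotinylated H3K9me3 peptide; top concentration of the series differs between compounds; % is scaled to controls: 0 for no effect and ±100 for the full control effect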
Chain of M-phase phosphoprotein 8 (Homo sapiens) (Q99549 whole entry, looked up): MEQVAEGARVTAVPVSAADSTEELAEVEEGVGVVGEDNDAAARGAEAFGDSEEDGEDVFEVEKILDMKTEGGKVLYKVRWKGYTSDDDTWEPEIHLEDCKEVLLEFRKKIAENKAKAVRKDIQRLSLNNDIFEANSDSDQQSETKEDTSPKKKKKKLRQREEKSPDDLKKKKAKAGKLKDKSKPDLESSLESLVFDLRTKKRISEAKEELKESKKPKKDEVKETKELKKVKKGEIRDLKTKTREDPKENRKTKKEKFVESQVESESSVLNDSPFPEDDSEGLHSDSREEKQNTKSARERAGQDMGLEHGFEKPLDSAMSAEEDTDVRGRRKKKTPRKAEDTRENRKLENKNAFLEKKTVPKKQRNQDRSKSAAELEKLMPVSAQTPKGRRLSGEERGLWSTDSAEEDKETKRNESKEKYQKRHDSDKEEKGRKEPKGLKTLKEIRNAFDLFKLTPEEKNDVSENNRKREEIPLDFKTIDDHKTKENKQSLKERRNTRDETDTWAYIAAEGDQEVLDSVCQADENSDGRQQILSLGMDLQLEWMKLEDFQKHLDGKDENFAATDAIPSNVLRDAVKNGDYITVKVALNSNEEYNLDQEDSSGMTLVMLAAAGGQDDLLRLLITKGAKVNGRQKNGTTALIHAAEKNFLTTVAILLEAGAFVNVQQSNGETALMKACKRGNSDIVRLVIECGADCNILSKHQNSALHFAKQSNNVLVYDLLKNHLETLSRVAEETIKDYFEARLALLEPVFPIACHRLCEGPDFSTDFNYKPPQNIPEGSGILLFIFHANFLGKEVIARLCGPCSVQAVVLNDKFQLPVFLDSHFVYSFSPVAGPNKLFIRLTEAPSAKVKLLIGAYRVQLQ
Method in brief: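 50 nM MPP8 + 50 nM b-H3K9me3 peptide, PBS pH 7.4/0.01% Tween-20, 30 min RT; + cpd 30 min RT; + AlphaScreen donor/Ni-chelate acceptor beads 10 ug/mL final, 30 min dark; luminescence read.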

[14] = target: Thyrotropin receptor (Homo sapiens) (UniProt P16473); assay: qHTS Assay for Antagonists of the Thyroid Stimulating Hormone Receptor (AID 488980); also: 0% is about no effect
Method in brief: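 Readout is cAMP by HTRF competition between cellular cAMP and cAMP-d2 for a cryptate-labelled antibody. Antagonism was assessed in TSHR-transfected HEK293 cells stimulated with 4 nM TSH (EC80, final) in the presence of RO 20-1724.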

[15] = target: Thyrotropin-releasing hormone receptor (Homo sapiens) (UniProt P34981); assay: qHTS for Small Molecule Agonists and Allosteric Enhancers of Human TRH Receptor: Validation Screen for Agonists (AID 493127;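 active = calcium activation more than 3 SD above the typical response in the agonist read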; also: 0% is about no effect); details: TRH receptor agonist cell assay; at 2 µM; stronger effect = higher value
Chain of Thyrotropin-releasing hormone receptor (Homo sapiens) (P34981 whole entry, looked up): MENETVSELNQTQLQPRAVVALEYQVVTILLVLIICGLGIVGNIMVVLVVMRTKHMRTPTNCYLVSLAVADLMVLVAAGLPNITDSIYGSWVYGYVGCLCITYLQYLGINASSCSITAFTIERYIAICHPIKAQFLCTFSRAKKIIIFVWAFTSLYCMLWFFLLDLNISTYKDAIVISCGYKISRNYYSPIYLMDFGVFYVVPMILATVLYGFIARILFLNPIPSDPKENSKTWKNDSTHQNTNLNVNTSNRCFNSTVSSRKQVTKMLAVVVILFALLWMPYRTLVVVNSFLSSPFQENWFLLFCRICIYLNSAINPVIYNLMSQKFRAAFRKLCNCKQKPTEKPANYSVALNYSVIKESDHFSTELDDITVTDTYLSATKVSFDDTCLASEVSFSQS
Method in brief: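 TRHR cells loaded with fluo-8 calcium dye; FDSS kinetic fluorescence (Ex 480/Em 530) read at 1 s/cycle after 23 nL compound addition. Agonist-mode calcium response recorded before the 10 nM TRH (EC20) addition.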

[16] = target: Galactokinase (Homo sapiens) (UniProt P51570); assay: qHTS Validation Assay for Inhibitors of Human Galactokinase (GALK) (AID 493189); also: 0% is about no effect
Chain of Galactokinase (Homo sapiens) (P51570 whole entry, looked up): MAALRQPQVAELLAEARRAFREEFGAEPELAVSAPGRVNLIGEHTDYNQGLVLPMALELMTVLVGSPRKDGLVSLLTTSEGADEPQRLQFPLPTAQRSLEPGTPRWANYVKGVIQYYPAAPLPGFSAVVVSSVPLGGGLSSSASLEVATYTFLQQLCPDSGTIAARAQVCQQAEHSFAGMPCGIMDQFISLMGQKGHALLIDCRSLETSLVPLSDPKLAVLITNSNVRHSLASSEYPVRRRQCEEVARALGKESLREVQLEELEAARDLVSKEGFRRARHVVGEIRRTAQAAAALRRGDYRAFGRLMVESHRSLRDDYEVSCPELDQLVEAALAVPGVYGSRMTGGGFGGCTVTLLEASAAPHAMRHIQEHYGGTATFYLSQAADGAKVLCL
Method in brief: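 5 nM GALK / 100 uM galactose / 35 uM ATP, 20 mM HEPES pH8.0, 5 mM MgCl2, 60 mM NaCl, 1 mM DTT, 0.01% BSA (final). RT 1 h; Kinase-Glo Plus luminescence.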

[17] = Validation screen for small molecules that induce DNA re-replication in SW480 colon adenocarcinoma cells (AID 504364); also: 0% is about no effect
Method in brief: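 SW480 cells (250/well) exposed 48 h at 37 C, 5% CO2, then Hoechst-stained 40 min. Nuclear DNA content imaged by fluorescence scanning (405 nm excitation, 500-530 nm emission); re-replication scored as increased nuclei with elevated intensity.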

[18] = target: Voltage-gated inwardly rectifying potassium channel KCNH2 (Homo sapiens) (UniProt Q12809); assay: qHTS Assay for Small Molecule Inhibitors of the Human hERG Channel Activity (AID 588834);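 also: top concentration of the series differs between compounds; % is scaled to controls: 0 for no effect and ±100 for the full control effect; lower thallium flux fluorescence means stronger hERG block; nearly all actives have a fitted effect of over 50% in size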
Chain of Voltage-gated inwardly rectifying potassium channel KCNH2 (Homo sapiens) (Q12809 whole entry, looked up): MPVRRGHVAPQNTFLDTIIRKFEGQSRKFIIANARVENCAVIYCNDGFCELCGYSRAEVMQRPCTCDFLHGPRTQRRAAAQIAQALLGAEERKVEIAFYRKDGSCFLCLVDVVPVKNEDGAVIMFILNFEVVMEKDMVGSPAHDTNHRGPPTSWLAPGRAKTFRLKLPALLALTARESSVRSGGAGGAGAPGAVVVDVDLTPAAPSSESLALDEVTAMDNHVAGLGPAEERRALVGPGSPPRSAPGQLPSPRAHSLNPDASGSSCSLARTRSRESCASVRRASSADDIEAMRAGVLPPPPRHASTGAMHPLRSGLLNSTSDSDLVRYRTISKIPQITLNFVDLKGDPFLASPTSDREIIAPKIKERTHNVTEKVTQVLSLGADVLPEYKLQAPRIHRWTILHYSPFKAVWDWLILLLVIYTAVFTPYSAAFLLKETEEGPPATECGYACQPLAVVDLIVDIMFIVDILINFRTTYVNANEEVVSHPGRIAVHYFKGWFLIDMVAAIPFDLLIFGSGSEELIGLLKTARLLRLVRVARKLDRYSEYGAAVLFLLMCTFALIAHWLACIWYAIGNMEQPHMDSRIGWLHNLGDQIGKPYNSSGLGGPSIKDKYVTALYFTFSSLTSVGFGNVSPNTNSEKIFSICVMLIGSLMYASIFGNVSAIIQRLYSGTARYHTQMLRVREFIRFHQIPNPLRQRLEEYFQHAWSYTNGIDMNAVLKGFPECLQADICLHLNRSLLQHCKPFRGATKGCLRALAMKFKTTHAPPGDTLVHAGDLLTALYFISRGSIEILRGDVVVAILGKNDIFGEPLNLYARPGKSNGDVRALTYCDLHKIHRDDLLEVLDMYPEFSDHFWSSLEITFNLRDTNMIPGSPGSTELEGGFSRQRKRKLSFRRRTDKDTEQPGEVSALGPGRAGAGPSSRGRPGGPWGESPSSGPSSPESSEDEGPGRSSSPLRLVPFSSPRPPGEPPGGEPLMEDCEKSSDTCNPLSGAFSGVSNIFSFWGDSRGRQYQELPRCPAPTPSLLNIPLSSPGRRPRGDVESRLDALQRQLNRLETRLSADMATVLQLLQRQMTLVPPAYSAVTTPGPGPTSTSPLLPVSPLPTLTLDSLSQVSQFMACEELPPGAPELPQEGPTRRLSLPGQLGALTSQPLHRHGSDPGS
Method in brief: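 hERG-BacMam U2OS, 2000 cells/well; 0.7X FluxOR loading 1 hr RT dark; cpd ~10 min 37 °C; stim buffer; FDSS fluorescence 2 min @ 1 s; AC50 Hill fit.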

[19] = target: Catechol O-methyltransferase (Homo sapiens) (UniProt P21964); assay: Confirmatory Screen for Target Class Profiling of Small Molecule Inhibitors of Methyltransferases (AID 1745852; calls by dose curve); details: MTase-Glo luminescence, SAH detection, recombinant enzyme; measured here: COMT max response; stronger effect = lower value
Chain of Catechol O-methyltransferase (Homo sapiens) (P21964 whole entry, looked up): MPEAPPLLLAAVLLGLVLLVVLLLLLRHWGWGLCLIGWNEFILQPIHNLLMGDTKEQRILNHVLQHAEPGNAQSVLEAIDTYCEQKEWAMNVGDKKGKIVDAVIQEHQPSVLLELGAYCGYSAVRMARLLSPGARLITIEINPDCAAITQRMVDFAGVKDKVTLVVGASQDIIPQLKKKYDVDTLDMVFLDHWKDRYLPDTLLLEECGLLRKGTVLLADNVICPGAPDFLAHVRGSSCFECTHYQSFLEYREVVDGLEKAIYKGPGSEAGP

[20] = target: Guanidinoacetate N-methyltransferase (Homo sapiens) (UniProt Q14353); assay: as above; details: MTase-Glo luminescence, SAH detection, recombinant enzyme; activity change, negative = inhibition: at 85.7 µM (top of the series) unless noted
[21] = target: Nicotinamide N-methyltransferase (Homo sapiens) (UniProt P40261); assay: as above; details: MTase-Glo luminescence, SAH detection, recombinant enzyme; measured here: NNMT max response; stronger effect = lower value
Chain of Nicotinamide N-methyltransferase (Homo sapiens) (P40261 whole entry, looked up): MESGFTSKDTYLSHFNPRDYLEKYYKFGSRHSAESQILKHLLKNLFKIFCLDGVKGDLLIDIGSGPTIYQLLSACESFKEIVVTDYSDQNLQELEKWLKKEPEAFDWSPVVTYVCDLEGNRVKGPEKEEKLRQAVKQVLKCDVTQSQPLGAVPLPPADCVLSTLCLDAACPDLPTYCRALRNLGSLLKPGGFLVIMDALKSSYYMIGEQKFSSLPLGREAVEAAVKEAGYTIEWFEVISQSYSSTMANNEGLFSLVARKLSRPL

[22] = target: Phenylethanolamine N-methyltransferase (Homo sapiens) (UniProt P11086); assay: as above; details: MTase-Glo luminescence, SAH detection, recombinant enzyme; measured here: PNMT max response; stronger effect = lower value
Chain of Phenylethanolamine N-methyltransferase (Homo sapiens) (P11086 whole entry, looked up): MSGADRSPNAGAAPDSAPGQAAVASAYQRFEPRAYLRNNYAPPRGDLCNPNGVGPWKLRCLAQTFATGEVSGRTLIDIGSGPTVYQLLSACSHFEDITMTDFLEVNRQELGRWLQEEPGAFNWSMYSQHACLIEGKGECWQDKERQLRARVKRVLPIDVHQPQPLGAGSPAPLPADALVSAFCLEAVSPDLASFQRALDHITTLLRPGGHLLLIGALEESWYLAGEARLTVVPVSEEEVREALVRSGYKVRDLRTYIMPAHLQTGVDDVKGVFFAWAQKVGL

[23] = NCATS anti-infectives library activity on HEK293 viability as a counter-qHTS vs the C. elegans viability qHTS (AID 1745854);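 also: potency is read from the fitted curve at half-maximal effect; HEK293 cells exposed to compounds for 24 hr before the viability read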
Method in brief: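 HEK293 cells (1,500/well) exposed 24 hr at 37C to 1:5 titrations, up to 41.7 uM final; counter-screen to a C. elegans viability qHTS. Viability by CellTiter-Glo luminescence after 10 min at room temperature; digitonin as control.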

[24] = qHTS for differential inhibitors of proliferation of Plasmodium falciparum line 7G8 (AID 1815);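 also: parasite growth measured after three days of incubation; plate controls were vehicle wells for no effect and reference inhibitor wells for full effect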
[25] = qHTS Assay for Modulators of Human Peripheral Myelin Protein 22 (PMP22) Expression/Activity (AID 1967; active = well fitted curve in the direction sought with a large enough effect in the signal ratio; the % refers to the signal ratio;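 also: 0% = untreated cells and 100% end not stated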)
Method in brief: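 Luminescence ratio of Pmp22 promoter-driven green luciferase to EF-alpha-driven red luciferase, in engineered mouse MSC80 Schwann cells, served as read-out. Compounds were incubated 24h; untreated cells defined 0% Activity; curves were classified by r2, magnitude and activity.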

COc1cc(C[C@@H](C)N)c(OC)cc1I
active: Potency [3] 12.6 µM | Potency [6] 3.98 µM
inactive: Potency [1] | Potency [2] | Potency [4] | Potency [5] | Potency [7] | outcome [8] | outcome [9] | Potency [10] | Potency [11] | Potency [12] | Potency [13] | outcome [14] | activation [15] 0.562% | outcome [16] | outcome [17] | Potency [18]

[Cl][Pt].[NH2-].[NH2-].c1ccncc1
3.42% [at 57.3 µM]: activity change, negative = inhibition [20]
0.0118%: activity [22]
-8.73%: activity [21]
-4.9%: activity [19]

Nc1ncnc2c1ccn2[C@@H]1O[C@H](CO)[C@@H](O)[C@H]1O
active: Potency [23] 1.12 µM

CN1C[C@@H](CS(=O)(=O)N(C)C)C[C@@H]2c3cccc4c3c(cn4C)C[C@H]21
inactive: Potency [1] | Potency [2] | outcome [8] | outcome [9] | Potency [10] | Potency [11] | outcome [14] | activation [15] 1.44% | outcome [16] | outcome [17] | Potency [18]
active: Potency [4] 3.98 µM | Potency [6] 3.55 µM

CCNC(=O)[C@H]1O[C@@H](n2cnc3c(N)ncnc32)[C@H](O)[C@H]1O
inactive: Potency [1] | Potency [2] | Potency [24] | Potency [3] | Potency [4] | Potency [5] | Potency [6] | Potency [7] | outcome [25] | outcome [8] | Potency [10] | Potency [11] | Potency [12] | Potency [13] | outcome [14] | activation [15] 0% | outcome [16] | outcome [17] | Potency [18]

NC(=O)c1ccc(N2CC3CCC(C2)N3CC(F)(F)F)nn1
10.2%: activity [19]
-22.1%: activity [21]
10.9%: activity [22]
9.09%: activity change, negative = inhibition [20]

N.N.N.N.N.N.N.N.N.N.N.N.N.N.O.O.[Cl-].[Cl-].[Cl-].[Cl-].[Cl-].[Cl-].[Ru].[Ru].[Ru]
inactive: Potency [10]
active: Potency [2] 28.2 µM | Potency [13] 10 µM

CNC1CCc2ccccc21 (configuration not stated)
-95.4%: activity [21]
9.32% [at 114 µM]: activity change, negative = inhibition [20]
-50.7%: activity [22]
-8.85%: activity [19]

N#CC(=Cc1ccc(O)c(O)c1)C(N)=S
active: Potency [13] 44.7 µM
inactive: Potency [2] | Potency [5] | outcome [8] | Potency [10] | Potency [11] | Potency [12] | outcome [14] | activation [15] 3.19% | outcome [16] | outcome [17] | Potency [18]

COc1ccc(-c2cc3c(cn2)CN(C)CCN3)cn1
-1.54% [at 114 µM]: activity change, negative = inhibition [20]
-1.09%: activity [22]
1.58%: activity [19]
-5.95%: activity [21]
